# From PubChem BioAssay (NCI)
# About 83,000 compounds went through this panel and 20% of them were active in at least one assay; those are over-represented in the sample as a whole.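 Compound tested at a single concentration for 48 hours in 96-well plates; a percent growth value below 10 was scored as active.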 The source made the active and inactive calls.
# Test system: MCF7 breast
# Experiment: NCI-60 one-dose screen, 48 h (100 = growth as untreated, 0 = no growth, -100 = all killed)
# Conditions: 10 µM unless noted
row,Compound,growth
1,O=c1[nH]c(CNc2ccc(NCc3c(-c4ccccc4)no[n+]3[O-])cc2)nc2c1cnn2-c1ccccc1,50.1% (inactive)
2,CCNC(=O)Oc1ccc(/C(=C(/C)c2ccccc2)c2ccc(OCCN3CCCC3)cc2)cc1,26.9% (inactive)
3,O=C(CCCCCCN1CC(=O)N2[C@@H](c3ccccc3)c3[nH]c4ccccc4c3C[C@H]2C1=O)NO,47.1% (inactive)
4,Cc1cc(-c2ccc3nc(N)sc3c2)nc2ccc3[nH]ncc3c12,21% (inactive)
5,CCN1C(=O)N(CC)C2SC(N/N=C/c3ccccc3F)=NC21 (centres undefined),16.2% (inactive)
6,COc1ccc(NC2=C(Cl)C(=O)C(C)=C(C)C2=O)cc1,75.9% (inactive)
7,Oc1ccccc1-c1nnc(SCc2ccc(O)c3ncccc23)n1-c1ccccc1,3.11% (active)
8,Cc1ccc(NC(=O)c2cc(/C=C/C(=O)NO)cc(C(F)(F)F)c2)cc1Nc1nccc(-c2cccnc2)n1,-17.5% (active)
9,Cc1nn(-c2ccc(Br)cc2)c2nc(CCl)[nH]c(=O)c12,82.3% (inactive)
10,CCn1c2ccc(/C=N/NS(=O)(=O)CCN(C)C)cc2c2cc(/C=N/NS(=O)(=O)CCN(C)C)ccc21,89.4% (inactive)
11,CC(C)Sc1nc(NC2CC2)c(C#N)c(-c2ccccc2)n1,73.7% (inactive)
12,CCOC(=O)c1nn(-c2ccccc2)c(=O)c2c(N)c(C#N)c(-c3cccs3)cc12,74.6% (inactive)
13,COc1cc(/C=N/n2cnc3oc(-c4ccccc4)cc3c2=N)cc(CN2CCCC2)c1O,-79.3% (active)
14,Oc1ccccc1/C=N/Nc1nc(N/N=C/c2ccccc2O)nc(N2CCOCC2)n1,40% (inactive)
